# ADAM17 inh: ADAM17 inhibitors, primary screen, biochemical, QFRET; Disintegrin and metalloproteinase domain-containing protein 17 (Homo sapiens), P78536; 0.83% of 370,000 active; AID 720648, 2013; inhibition, % at 6.95 µM; recombinant ADAM17, EDANS/DABCYL FRET peptide cleavage;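 active = inhibition above the mean of compounds lying between control limits plus 3 SD, set per campaign, cut at about 8.5% in these data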
# sPLA2-III inh: human group III sPLA2 inhibitors, primary screen, biochemical, QFRET, BODIPY PC-A2 liposome substrate; Group 3 secretory phospholipase A2 (Homo sapiens), Q9NZ20; QFRET BODIPY PC-A2 liposome hydrolysis, fluorescence; inhibition, % at 12.2 µM; 0.56% of 370,000 active;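 active = inhibition above mean plus 3 SD of compounds lying within the high and low control bounds, cut at about 19% in these data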
# GRIN3A LBD mod: binders of NR3A ligand-binding domain, primary screen, biophysical, differential scanning fluorimetry, uHTS. Glutamate receptor ionotropic, NMDA 3A (GRIN3A) ligand-binding domain. NR3A LBD differential scanning fluorimetry, Tm shift; 0% = protein alone, 100% = glycine-bound protein. Tm shift relative to glycine control, % at 25 µM. 2.5% of 340,000 active;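 active = melting temperature shift of at least 10% of the positive control shift, at one fixed dose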
# FAS TE block: FAS thioesterase domain inhibitors, primary screen, biochemical, fluorescence intensity, uHTS; Fatty acid synthase (Homo sapiens), P49327; recombinant FAS-TE, OMFH fluorogenic substrate, fluorescence endpoint; inhibition, % at 15 µM; 0.67% of 360,000 active; AID 602261, 2012;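 active = compounds whose normalised, plate-corrected inhibition of enzyme fluorescence in the single-dose primary screen is 50% or more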
# ADAM10 inh: human ADAM10 inhibitors, primary screen, biochemical, QFRET, HTS. recombinant ADAM10, EDANS/DABCYL FRET peptide cleavage, 3 h. AID 720582, 2013. 0.62% of 370,000 active. inhibition, % at 7 µM. Disintegrin and metalloproteinase domain-containing protein 10 (Homo sapiens), O14672;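 active = inhibition above a per-campaign cutoff equal to the mean of compounds falling between control-based bounds plus 3 SD, cut at about 20% in these data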
# Target sequence (O14672 214-748 limits assumed): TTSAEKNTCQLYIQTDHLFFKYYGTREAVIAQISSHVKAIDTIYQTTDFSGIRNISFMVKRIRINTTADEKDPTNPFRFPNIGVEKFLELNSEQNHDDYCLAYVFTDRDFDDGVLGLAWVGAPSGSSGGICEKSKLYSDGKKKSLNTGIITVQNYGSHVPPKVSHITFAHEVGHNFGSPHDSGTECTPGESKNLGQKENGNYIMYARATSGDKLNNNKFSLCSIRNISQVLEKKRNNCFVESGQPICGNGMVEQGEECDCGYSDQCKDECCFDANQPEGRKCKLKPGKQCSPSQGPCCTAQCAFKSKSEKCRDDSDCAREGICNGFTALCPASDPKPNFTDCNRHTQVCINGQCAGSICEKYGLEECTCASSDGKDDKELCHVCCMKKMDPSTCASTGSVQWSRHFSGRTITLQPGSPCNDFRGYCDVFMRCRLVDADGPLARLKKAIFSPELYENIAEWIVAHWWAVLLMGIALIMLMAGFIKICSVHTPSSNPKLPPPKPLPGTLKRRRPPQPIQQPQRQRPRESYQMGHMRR
# hGIII sPLA2 conf: human group III sPLA2 inhibitors, confirmation, biochemical, QFRET, triplicate; recombinant hGIII-sPLA2, BODIPY PC-A2 QFRET fluorescence; inhibition, % at 12.2 µM; shares compounds with sPLA2-III inh; 34% of 2,000 active;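 active = mean inhibition across triplicates above the hit cutoff set in the earlier primary screen, cut at about 19% in these data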
# BODIPY interf: 535nm fluorescence optical interference, confirmation, artefact control for HGIII-sPLA2 inhibitor project, biochemical, QFRET | AID 743282, 2014 | inhibition, % at 12.2 µM | 8.5% of 2,000 active | shares compounds with sPLA2-III inh | BODIPY FL product fluorescence interference;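 active = average inhibition above the solvent-only control mean plus 3 SD, cut at about 6% in these data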
# BODIPY interf DR: 535nm fluorescence optical interference, dose response, artefact control for HGIII-sPLA2 inhibitor project, biochemical, QFRET. AID 743455, 2014. shares compounds with sPLA2-III inh. IC50, µM. 240 tested, under 10 active. BODIPY FL product fluorescence interference, cell-free;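 active = IC50 at or below 10 µM; inactive = IC50 above 10 µM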
# A number is an active result; i = inactive; nt = no result shown. Most compounds without a hit are left out; they make up all but 4.3% or so of the library.
SMILES,ADAM17 inh,sPLA2-III inh,GRIN3A LBD mod,FAS TE block,ADAM10 inh,hGIII sPLA2 conf,BODIPY interf,others
C=CCn1c(-c2ccco2)n[nH]c1=S,i,21.1,i,i,i,i,i,
c1ccc(-c2nnc3n2N=C(c2ccc4ccccc4c2)CS3)nc1,i,i,nt,nt,i,nt,nt,
C/C=C/C(=O)N1CCC(C(=O)NCC2COc3ccccc3O2)CC1 (configuration not stated),i,i,nt,nt,i,nt,nt,
Cc1ccc(Cn2cc(S(=O)(=O)c3ccc(Cl)cc3)c(=O)c3cc(F)ccc32)cc1,i,i,i,i,i,nt,nt,
COC(=O)c1sccc1NC(=S)Nc1cccc(F)c1,i,19,i,i,i,i,i,
Clc1ncnc2scc(-c3ccc(Br)cc3)c12,i,19,i,i,i,i,i,
C[C@@H]1CN([C@@H](C)CO)C(=O)CCCn2nncc2CO[C@@H]1CN(C)C(=O)Nc1ccccc1C(F)(F)F,i,20.7,nt,i,i,i,i,
CCCCCCN1C=C/C(=C\C=C(C#N)C#N)c2ccccc21,i,i,i,i,i,nt,nt,
Cc1c(Cl)c(C(=O)NNC(=S)Nc2ccccc2)nn1C,i,29.0,i,i,i,46.5,i,BODIPY interf DR=i
COc1ccc(N2CCN(C(c3cccs3)C(C)NC(=O)c3ccc4c(c3)OCO4)CC2)cc1 (configuration not stated),i,22,i,i,i,i,i,
CC1CCN(c2c([N+](=O)[O-])c(=O)oc3ccccc23)CC1,i,21,i,i,i,i,i,
CCNc1nc(NC(C)C)nc(SCCOC(=O)c2ccccc2)n1,i,i,i,i,i,nt,nt,
O=c1c2cc3cccnc3nc2ncn1CCc1c[nH]c2ccccc12,i,i,nt,nt,i,nt,nt,
COC(=O)c1cc2c(c3c4cc(C)ccc4n(S(=O)(=O)c4ccc(OC)cc4)c13)C(=O)N(Cc1ccccc1OC)C2,i,i,nt,nt,i,nt,nt,
COc1ccc(CNC(=O)CN2CCN(S(=O)(=O)c3cc(Br)ccc3Br)CC2)cc1OC,i,i,i,i,i,nt,nt,
CCNC(=O)N1CCN(c2ccc(N3CCN(Cc4ccccc4)[C@H](C)C3)c(C)c2)[C@H](C)C1,i,i,nt,nt,i,nt,nt,
Cc1ccc2c(c1)C(=O)C(=O)N2Cc1ccc(Cl)cc1,i,20.8,i,i,i,23.0,i,
O=c1c2ccccc2cnn1Cc1n[nH]c(=S)n1C1CC2CCC1C2 (configuration not stated),i,26,i,i,i,21,i,
CC(C)(C)NC(=O)c1cccc2c1OC(C)(C)C2,i,24,i,i,i,i,i,
Cc1ccc(C)c(N2CCN(C(=O)c3ccc4nc(-c5ccco5)c(-c5ccco5)nc4c3)CC2)c1,i,19.5,i,i,i,i,i,
COc1ccccc1NC(=O)C/C(N)=N/OCC(=O)Nc1cccc(Cl)c1,i,i,i,i,i,nt,nt,
CC(=C\c1ccccc1)/C=C1/SC(=S)N(CCCC(=O)O)C1=O,i,i,i,i,i,nt,nt,
CN(C(=O)Nc1ccc(Cl)c(Cl)c1)c1ccccc1C(=O)O,i,21,i,i,i,i,i,
O=C(O)/C=C/C(=O)Nc1ccc(C2(c3ccc(NC(=O)/C=C/C(=O)O)cc3)c3ccccc3-c3ccccc32)cc1,i,22,i,i,i,i,i,
O=C(N/C(=C\c1ccccc1)C(=O)N1CCN(CCO)CC1)c1ccccc1,i,21.1,i,i,i,i,i,
SMILES,ADAM17 inh,sPLA2-III inh,GRIN3A LBD mod,FAS TE block,ADAM10 inh,hGIII sPLA2 conf,BODIPY interf,others
COc1cccc2sc(NNC(=O)COc3ccccc3)nc12,i,23.1,i,i,i,i,i,
O=C(N/N=C/c1cc(Br)cc(Br)c1O)c1cccc(N2CCCC2=O)c1,i,28,i,i,i,24,i,
O=C(NNC(=O)c1ccc2ccccc2c1O)Nc1ccc(F)cc1,i,28,i,i,i,30,i,BODIPY interf DR=i
O=C(Nc1cccc(O)c1)c1ccc(Br)cc1,i,i,i,i,i,nt,nt,
CCOC(=O)c1c(C)[nH]c(C)c1S(=O)(=O)NCCc1ccc(SC)cc1,i,i,i,i,i,nt,nt,
CNNC(=S)Nc1cccc(C(F)(F)F)c1,i,i,i,i,i,nt,nt,

# Source: PubChem BioAssay
